Compound activity as filed in PubChem BioAssay.
GLP1R ag: qHTS of GLP-1 Receptor Agonists | Glucagon-like peptide 1 receptor (Homo sapiens), P43220 | HEK293 GLP-1R CRE-luciferase, luminescence, 4-6 h; cells express a hypersensitive GLP-1R form | Potency, µM (titrated, usually from 45.6 µM), for the others: at the highest dose activation, most hits filed as activators | actives 0.007% (n = 380,000); note: potency is the fitted concentration of half-maximal effect; % of control where 0% means no effect
Target sequence (P43220 whole entry, looked up): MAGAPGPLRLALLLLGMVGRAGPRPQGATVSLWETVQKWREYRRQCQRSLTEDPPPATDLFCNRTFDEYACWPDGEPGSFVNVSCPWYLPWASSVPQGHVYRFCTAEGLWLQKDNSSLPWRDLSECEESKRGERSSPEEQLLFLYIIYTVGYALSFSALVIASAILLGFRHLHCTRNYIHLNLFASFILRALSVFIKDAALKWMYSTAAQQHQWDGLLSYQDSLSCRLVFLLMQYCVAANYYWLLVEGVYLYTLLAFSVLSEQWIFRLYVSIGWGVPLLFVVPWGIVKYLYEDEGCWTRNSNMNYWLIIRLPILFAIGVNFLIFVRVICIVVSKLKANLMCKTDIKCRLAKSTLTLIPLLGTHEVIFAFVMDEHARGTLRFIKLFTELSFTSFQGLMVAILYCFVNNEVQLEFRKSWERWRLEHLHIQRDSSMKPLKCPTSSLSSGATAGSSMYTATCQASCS
GLP1R inv ag: qHTS of GLP-1 Receptor Inverse Agonists (Inhibition Mode) | AID 624417, 2012 | Potency, µM (doses to about 38.3 µM), for the others: at the top dose activity change, negative = inhibition, usual class: inhibitors | HEK293 GLP-1R CRE-luciferase, luminescence, 24 h; GLP-1R form is constitutively active | actives 1.6% (n = 410,000) | Glucagon-like peptide 1 receptor (Homo sapiens), P43220; note: potency is the fitted concentration of half-maximal effect; % is set by controls: 0 for no effect and ±100 for the full control effect; nearly all actives have a fitted effect of over 55% in size
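Inverse agonists were sought by their lowering of basal cAMP reporter luciferase output in HEK293 cells stably carrying constitutively active human GLP-1R, after 24 h compound treatment.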
HEK293 tox: qHTS of GLP-1 Receptor Inverse Agonists: Cytotox Screen; HEK293 cAMP-luciferase reporter cells, luminescence, 24 h; Potency, µM (top dose mostly 38.3 µM), for inactives: at the highest dose activity change, negative = inhibition, usual class: inhibitors; actives 0.13% (n = 410,000); AID 624418, 2012;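 note: loss of luciferase light is scored as toxicity; potency is the fitted concentration of half-maximal effect; % is set by controls: 0 for no effect and ±100 for the full control effect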
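Cells in DMEM/10% Nu serum/1% pen-strep, 1536-well format. Pre-incubated 12 h, dosed with 23 nL compound, incubated a further 24 h. Luciferase detection, 12 min at room temp, luminescence.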
TRHR ag: qHTS for Small Molecule Agonists and Allosteric Enhancers of Human TRH Receptor: Primary Screen for Agonists; activation, % at 2 µM; actives 0.18% (n = 360,000); TRHR cells, calcium flux fluo-8, FDSS agonist mode; Thyrotropin-releasing hormone receptor (Homo sapiens), P34981; in the data active = activation above about 30%; note: 0% is about no effect
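In this calcium-flux screen, cells bearing human TRHR are dye-loaded with fluo-8, baselined for 10 cycles, then exposed to library compounds; positive kinetic calcium responses during the agonist phase mark hits, with TRH as control.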
TRHR enhancer: qHTS for Small Molecule Agonists and Allosteric Enhancers of Human TRH Receptor: Primary Screen for Enhancers | TRHR cells, fluo-8 calcium fluorescence, EC20 TRH enhancement | enhancement, % at 2 µM | actives 0.66% (n = 360,000); in the data active = enhancement above about 30%; note: 0% is about no effect
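Enhancer read-out: after compound pinning and an initial kinetic agonist-mode read, an EC20 of TRH (10 nM final) was injected and fluo-8 calcium signal (Ex 480/Em 530) followed at 1 s/cycle for 100 cycles in TRHR-expressing cells.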
PTHR1 agonist: qHTS for PTHR1 Agonists: Primary Screen; HEK293 GP2 PTHR1 cells, GloSensor cAMP luminescence, 1 h; Potency, µM (top dose mostly 115 µM), for the others: top-dose activation, usual class: activators; actives 0.075% (n = 410,000); note: potency is the fitted concentration of half-maximal effect; nearly all actives have a fitted effect of over 55% in size
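HEK-293-derived GP2 cells expressing PTHR1 and a GloSensor cAMP reporter, 3,000/well, plated overnight, given luciferin plus IBMX (each 0.5 mM as added) for 1 h at 37 °C, then compound for 1 h at 37 °C. Luminescence was read after 15 min at room temperature.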
* hit, by the source's call. Shown are actives, neighbours in structure and some others; about 2.4% of the full set was active somewhere. Unless noted, calls come from the whole dose curve; as a rule, active = well fitted curve in the direction sought with a large enough effect; inconclusive = small, poorly fitted or top-dose-only effect, or another doubt; inactive = no such curve, though single readings can be large; an effect the other way counts as inactive or inconclusive.

Screening Cc1cc(C(c2ccc(C)o2)c2ccc(C)o2)c(O)c([N+](=O)[O-])c1 returned GLP1R ag -6.4%, GLP1R inv ag 10µM*, HEK293 tox -4.8%, TRHR ag 0.6, TRHR enhancer 21.9 and PTHR1 agonist -28.6%.
Screening CCOC(=O)C1Nc2c(F)cc(C)cc2C2c3ccccc3CC12 (configuration not stated) returned GLP1R ag -4.2%, GLP1R inv ag 10µM*, HEK293 tox 26.2% and PTHR1 agonist -34.8%.
`COCCCNC(=O)c1cc(C(=O)Cc2ccccc2)c[nH]1` gave GLP1R ag 1.8%, GLP1R inv ag 42.9%, HEK293 tox -10.8%, TRHR ag 0.1, TRHR enhancer -1.8 and PTHR1 agonist inactive.
For CCCCn1nnnc1C(c1ccccc1)N1CCN(Cc2c(F)cccc2Cl)CC1 (configuration not stated) the results were GLP1R ag 12.1%, GLP1R inv ag inconclusive, HEK293 tox 4.4% and PTHR1 agonist -22.5%.
CCc1ccccc1NC(=O)CN(C)C(=O)CSc1nnc(Nc2cccc(C)c2)s1 was read as GLP1R ag 0.3%, GLP1R inv ag inconclusive, HEK293 tox -2.9%, TRHR ag 0.9, TRHR enhancer -1.6 and PTHR1 agonist inactive.
For S=C(Nc1ccc(Cl)cc1)NC1CC2CCCC(C1)N2C1CCCC1 (configuration not stated) the results were GLP1R ag -13.6%, GLP1R inv ag 8.91µM*, HEK293 tox inconclusive and PTHR1 agonist inconclusive.
`CC(C)(C)C(=O)NC(=S)NNC(=O)c1ccc(Cl)cc1Cl` gave GLP1R ag 12.9%, GLP1R inv ag inconclusive, HEK293 tox -9.1%, TRHR ag 102.1*, TRHR enhancer -6.8 and PTHR1 agonist -16.9%.
For COc1ccc(-c2noc(CSc3nc4ccccc4c(=O)n3-c3ccc(C)cc3)n2)cc1 the results were GLP1R ag 2.0%, GLP1R inv ag inconclusive, HEK293 tox 1.3%, TRHR ag 0.4, TRHR enhancer 33.4* and PTHR1 agonist -8.3%.
`CCCOc1ccc(-c2cn3ccccc3n2)cc1` gave GLP1R ag -3.2%, GLP1R inv ag 7.08µM*, HEK293 tox 11.7%, TRHR ag -1.0, TRHR enhancer -4.0 and PTHR1 agonist -82.1%.
For CN(Cc1ccsc1)C(=O)CCc1nnc(CCCc2ccccc2)o1 the results were GLP1R ag 10.9%, GLP1R inv ag 3.3%, HEK293 tox 15.2%, TRHR ag -0.8, TRHR enhancer 13.9 and PTHR1 agonist -3.8%.
Screening CC(=NC(C)C)C1=C(O)C(C)OC1=O (configuration not stated) returned GLP1R ag 6.2%, GLP1R inv ag 55.7%, HEK293 tox -1.9%, TRHR ag 0.0, TRHR enhancer -4.4 and PTHR1 agonist -15.0%.
`Cc1ccc(NC(=O)c2cnc(SCC(=O)N3CCOCC3)n(C)c2=O)cc1` gave GLP1R inv ag -10.4%, HEK293 tox -10.3%, TRHR ag 0.5, TRHR enhancer 9.1 and PTHR1 agonist inactive.
Screening CN(C)CCCN(C(=O)c1cccs1)c1nc2ccc(F)cc2s1 returned GLP1R inv ag -6.8%, HEK293 tox inconclusive, TRHR ag 2.6, TRHR enhancer 14.0 and PTHR1 agonist inactive.
`O=C(Nc1ccccc1)/C(=C/c1cccc(Br)c1)NC(=O)c1ccco1` gave GLP1R ag 5.6%, GLP1R inv ag 2.2%, HEK293 tox 8.9%, TRHR ag -1.6, TRHR enhancer -4.6 and PTHR1 agonist -5.1%.
